Luciferase inh: Photinus pyralis luciferase inhibition. purified P. pyralis luciferase, luminescence, biochemical. 76,000 compounds, 2.5% hits. Potency, µM (titrated, usually from 115 µM), actives largely listed as inhibitors. P08659. AID 1347043; further: on the % scale 0 is the no-effect control and ±100 the full control effect; nearly all actives have a fitted effect of over 65% in size
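Purified P. pyralis luciferase (10nM final) in 50mM Tris acetate pH 7.5, 10mM Mg acetate, 0.01% Tween-20, 0.05% BSA with 10uM D-luciferin and 10uM ATP. Compounds titrated qHTS. Luminescence imaged on CCD.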
NIH3T3 tox: cytotoxic compounds in NIH 3T3 cells; 94,000 compounds, 4.3% hits; Potency, µM (doses to about 96.7 µM), for the others: at the highest dose activity change, negative = cytotoxicity, most hits filed as inhibitors; NIH 3T3 viability, CellTiter-Glo ATP luminescence, 48-72 h; further: on the % scale 0 is the no-effect control and ±100 the full control effect; nearly all actives have a fitted effect of over 55% in size
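Cells were seeded at 400 per well, treated with pin-transferred compound, and kept 48 or 72 hr at 37 °C before CellTiter-Glo addition and luminescence imaging of cellular ATP.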
GPT2 inh: blocks human glutamate pyruvate transaminase 2; Recombinant GPT2, coupled pyruvate oxidase/HRP Amplex Red fluorescence; Potency, µM (series often up to 57.7 µM), without a hit: at the top dose activity change, negative = inhibition, usual class: inhibitors; 100,000 compounds, 0.25% hits; further: on the % scale 0 is the no-effect control and ±100 the full control effect; nearly all actives have a fitted effect of over 60% in size
Target sequence (Q8TD30 whole entry, looked up): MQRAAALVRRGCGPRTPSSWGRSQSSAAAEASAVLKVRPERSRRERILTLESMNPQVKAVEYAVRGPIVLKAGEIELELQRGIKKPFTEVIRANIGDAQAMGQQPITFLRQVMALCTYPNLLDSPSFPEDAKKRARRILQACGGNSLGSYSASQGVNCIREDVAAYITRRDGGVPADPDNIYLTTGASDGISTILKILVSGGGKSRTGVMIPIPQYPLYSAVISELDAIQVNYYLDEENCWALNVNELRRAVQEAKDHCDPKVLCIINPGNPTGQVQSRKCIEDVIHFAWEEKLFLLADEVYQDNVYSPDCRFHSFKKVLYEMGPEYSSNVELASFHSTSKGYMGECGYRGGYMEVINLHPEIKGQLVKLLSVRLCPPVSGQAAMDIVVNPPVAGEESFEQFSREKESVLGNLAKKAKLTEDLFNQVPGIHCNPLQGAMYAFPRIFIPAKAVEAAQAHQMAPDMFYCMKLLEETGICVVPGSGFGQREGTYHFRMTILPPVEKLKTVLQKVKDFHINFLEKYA
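Fluorescence of coupled pyruvate oxidase/HRP/Amplex Red system (50uM Amplex, 30 min, dark) reports pyruvate formed by GPT2. Enzyme reaction: 10ng/uL GPT2, 2mM L-alanine, 250uM a-KG, 30 min room temperature, pH 7.5; 50uM AOA control.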
HEK cytotox: kills HEK 293 cells; 94,000 compounds, 6.6% hits; HEK 293 viability, ATP luminescence (CellTiter-Glo), 48-72 h; Potency, µM (series often up to 115 µM), inactives show top-dose activity change, negative = cytotoxicity, usual class: inhibitors; further: on the % scale 0 is the no-effect control and ±100 the full control effect; nearly all actives have a fitted effect of over 60% in size
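qHTS cytotoxicity; HEK 293, 250 cells/well; compound pinned; 48 or 72 hr, 37 degree Celsius, 5% CO2, 95% humidity; CellTiter-Glo, 10 min RT; luminescence (ATP).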
hNpr1 antagonist: human Npr1 receptor antagonism | Potency, µM (doses to about 46.3 µM), without a hit: top-dose activity change, negative = inhibition, most hits filed as inhibitors | P16066 | HEK293 hNpr1 GloSensor cGMP, ANP-stimulated luminescence | 76,000 compounds, 1.6% hits | AID 1347048; calls by dose curve; further: on the % scale 0 is the no-effect control and ±100 the full control effect; nearly all actives have a fitted effect of over 60% in size
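Compound pre-incubated 30 min at room temperature on GloSensor-loaded HEK293 cells stably carrying hNpr1 and the pGS-40F cGMP biosensor. Stimulation uses hNppA at 0.1 nM final; luminescence is taken at baseline and 20 min post-agonist.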
NPR1 antag cnf: hNpr1 antagonism, confirmation assay | shares compounds with hNpr1 antagonist | HEK293 hNpr1 cGMP GloSensor luminescence, ANP-stimulated | Potency, µM (top dose mostly 57.6 µM), for inactives: at the highest dose activity change, negative = inhibition, actives largely listed as inhibitors | 1,400 compounds, 76% hits; calls by dose curve; further: nearly all actives have a fitted effect of over 70% in size
NPR2 antag: antagonizes human Npr2, subtype selectivity check; AID 1347046; HEK293 hNpr2 GloSensor cGMP luminescence, CNP-stimulated; 1,400 compounds, 67% hits; Potency, µM (top dose mostly 57.6 µM), for the others: at the top dose activity change, negative = inhibition, most hits filed as inhibitors; shares compounds with hNpr1 antagonist; calls by dose curve; further: nearly all actives have a fitted effect of over 70% in size
FLuc inh counter: inhibits firefly luciferase, false Npr1 antagonist flag; shares compounds with hNpr1 antagonist; purified FLuc enzyme, luminescence, Km substrate; Potency, µM (doses to about 57.6 µM), without a hit: top-dose activity change, negative = inhibition, hits mostly inhibitors; 1,400 compounds, 0.7% hits; AID 1347047; further: 0% is about no effect
GloSensor cGMP: control cell line activity, Npr1 antagonist counter-screen; Potency, µM (titrated, usually from 57.6 µM), for inactives: top-dose activity change, negative = inhibition, hits mostly inhibitors; shares compounds with hNpr1 antagonist; 1,400 compounds, 69% hits; HEK293 GloSensor cGMP, SNP-stimulated, luminescence; calls by dose curve; further: on the % scale 0 is the no-effect control and ±100 the full control effect; nearly all actives have a fitted effect of over 70% in size
Active calls of the source: *; i = inactive; ? = inconclusive; . = no result shown; [ ] = dose if it differs, or a comment. Only some compounds are listed: those with a hit (about 10% of all), similar ones and a draw of the others. Unless noted, the call rests on the fitted dose curve; in most records, active means well fitted curve in the direction sought with a large enough effect; inconclusive means small, poorly fitted or top-dose-only effect, or another doubt; inactive means no such curve, though single readings can be large; an effect the other way counts as inactive or inconclusive. Potency means the concentration at half of the fitted maximal effect.

SMILES	Luciferase inh	NIH3T3 tox	GPT2 inh	HEK cytotox	hNpr1 antagonist	NPR1 antag cnf	NPR2 antag	FLuc inh counter	GloSensor cGMP
CCc1cnc(N)nc1N1CCC(Oc2ccc(F)cc2)CC1	i	?	-8%	?	-15%	.	.	.	.
CCN1CCC2(CC1)Cc1ccccc1CN(C(=O)CCCC(=O)O)C2	.	-11%	-23%	0%	.	.	.	.	.
COCCN1C(=O)CCc2cc(NC(=O)c3ccc(Br)o3)ccc21	i	-16%	?	?	1%	.	.	.	.
COc1ccc(C(=O)NC2CCN(c3cc(-c4ccc(OC)cc4)[nH]n3)C2)cc1 (stereo unspecified)	i	-25%	-24%	-30%	-12%	.	.	.	.
Cc1ccc(NC(=O)C2CCN(c3cc(C(F)(F)F)ncn3)CC2)cc1F	i	?	i	?	5µM*	6.9µM*	11µM*	5%	6.1µM*
C=CCNC(=O)c1coc(COc2ccc3ccc(OC)cc3c2)n1	i	?	i	45µM*	10µM*	24µM*	22µM*	-11%	22µM*
COc1ccc(N2CC(c3noc(-c4ccccc4C)n3)CC2=O)cc1 (stereo unspecified)	i	?	i	?	4%	.	.	.	.
CC1=NS(=O)(=O)N(C)C=C1C(=O)OCc1nc(-c2cccc(F)c2)no1	i	-24%	i	?	?	.	.	.	.
O=C(NC1CC1)c1nc2sccn2c1-c1ccc(C(F)(F)F)cc1	.	-29%	i	?	.	.	.	.	.
CC1(c2noc(C3CCOCC3)n2)CCN(Cc2ccc(Cl)cc2F)CC1	i	-29%	-3%	?	13µM*	24µM*	24µM*	7%	22µM*
COC(=O)CCNC(=O)C1c2ccccc2C(=O)N(Cc2ccccc2)C12CCCC2 (stereo unspecified)	i	5%	i	-9%	1%	.	.	.	.
CC(=O)c1cc(CN2CCOC(CCCc3ccccc3)C2)cs1 (stereo unspecified)	i	-27%	-5%	?	?	.	.	.	.
CN(Cc1ccccc1)C(=O)[C@@H]1Cc2nc[nH]c2CN1C(=O)CC(C)(C)CC(=O)O	i	3%[138 µM]	-6%[88.5 µM]	1%[172 µM]	6%[70.6 µM]	.	.	.	.
CC(=O)N1CCN(C[C@@H]2C=C(C)[C@H](Cc3nnc(-c4cncn4C)o3)C[C@H]2C(C)C)CC1	i	?	3%	?	1%	.	.	.	.
O=C(CCC1CCN(C(=O)c2cc(C3CC3)[nH]n2)CC1)N1CCC(Cc2ccccc2)CC1	i	?	-2%	?	13µM*	24µM*	22µM*	-18%	19µM*
O=C(c1ccncc1)N1C2CCC1CN(c1ccc(C(F)(F)F)cc1)C2	.	?	i	?	.	24µM*	22µM*	1%	22µM*
CC1=C[C@@H](CN2CCC(O)CC2)[C@H](C(C)C)C[C@H]1Cc1nnc(-c2ccc([N+](=O)[O-])cc2)o1	i	?	4%	?	-2%	.	.	.	.
COc1ccc(CCCN2C(=O)O[C@@H]3CN(c4cc(OC)ncn4)C[C@@H]32)cc1	i	?	-10%	?	13µM*	24µM*	22µM*	-1%	22µM*
COCC(=O)N[C@H](C)c1c(-c2ccc(F)cc2)noc1C(=O)O	i	i	-10%[88.5 µM]	i	4%[70.6 µM]	.	.	.	.
Cc1nn2c(c1-c1ccccc1Oc1ccccc1)N(Cc1ccc(C(=O)O)cc1)CCC2	i	25µM*	4%[88.5 µM]	45µM*	2.8µM*	?	?	1%[86.2 µM]	?
Cc1cccc(NC(=O)Cn2c(N3CCc4ccccc4C3)nc(C)cc2=O)c1	i	?	i	45µM*	-28%	-29%	?	0%	?
Cc1cc(NC(=O)Cc2c[nH]c3ncc(-c4ccccc4C)cc23)n(C)n1	i	?	1%[88.5 µM]	?	16µM*	31µM*	28µM*	0%[86.2 µM]	28µM*
O=C(Nc1cc(-c2ccncc2)nn1-c1ccccc1)c1ccccc1	.	?	4%	?	.	.	.	.	.
Cc1cnc(C(=O)NC2C[C@H]3CC[C@@H](C2)N3S(=O)(=O)c2ccccc2)cn1 (stereo partly specified)	i	i	-6%	i	3%	.	.	.	.
O=C(Nc1ccc2c(N3CCCCC3)ncnc2c1)c1ccc(F)c(F)c1	i	-12%	-9%	-30%	2%	.	.	.	.
SMILES	Luciferase inh	NIH3T3 tox	GPT2 inh	HEK cytotox	hNpr1 antagonist	NPR1 antag cnf	NPR2 antag	FLuc inh counter	GloSensor cGMP
O=C(c1ccccc1)N1Cc2[nH]cnc2C[C@H]1c1nc(-c2ccncc2)no1	i	-27%[174 µM]	i	-17%[172 µM]	1%[70.6 µM]	.	.	.	.
O=C(c1ccc(Cl)cc1)N1CCC(n2cc(-c3nc(-c4ccccc4)no3)nn2)CC1	i	?	4%	?	16µM*	22µM*	22µM*	-19%	22µM*
CC(C)(C)C(=O)N[C@H]1CO[C@H]2[C@@H]1OC[C@@H]2Nc1nccc(-c2ccc(-c3ccccc3)cc2)n1	i	-30%	-42%	?	?	22µM*	?	-1%	22µM*
COc1ccc(CCNC(=O)c2nc3sccn3c2-c2ccc(OC)cc2)cc1	.	?	3%	?	.	.	.	.	.
CC1(C)[C@H](Cc2cc(CN3CCN(c4ccccc4)CC3)on2)C[C@@H]1NC(=O)Nc1ccc(F)cc1	i	?	?	?	13µM*	19µM*	22µM*	3%	19µM*
O=C(NCCc1ccccc1)c1ccc2nnc(-c3ccc(OC(F)(F)F)cc3)n2c1	.	?	i	?	.	.	.	.	.
O=C(Cc1ccsc1)N1CCC(Cc2nc(-c3ccc(F)cc3)no2)CC1	i	?	?	?	5µM*	4.8µM*	4.8µM*	3%	3.9µM*
